Experimental data taken from PubChem BioAssay (NCATS).
Inconclusive results are not listed. Values without a mark were called inactive. Activity calls are given as the source filed them. Calls follow the shape of the dose curve; as a rule, active = well fitted inhibition curve with a large enough effect; inconclusive = small, poorly fitted or top-dose-only effect; inactive = no such curve, though single readings can be large or run the other way.

The molecules below were run on Zika virus NS2B-NS3 protease (linked construct) (assay: Primary screen NINDS Rhodamine qHTS for Zika virus inhibitors (AID 1347160; also: nearly all actives have a fitted effect of over 55% in size)). Conditions: purified NS2B-NS3 protease, Rhodamine110 substrate fluorescence; series mostly up to 57.1 µM; activity change, negative = inhibition: at the top concentration.
Summary of the method: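 Kinetic fluorescence (Ex 480 nm, Em 540 nm) over 15 min with 1.5 microM Rhodamine110 peptide and 25 nM linked protease.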
% is scaled to controls: 0 for no effect and ±100 for the full control effect; potency is read from the fitted curve at half-maximal effect.

Row | Structure (SMILES) | outcome | activity change, negative = inhibition | Potency
1 | CC(C)CC(=O)OC[C@H]1O[C@@](COC(=O)CC(C)C)(O[C@H]2O[C@H](CO)[C@@H](O)[C@H](O)[C@H]2OC(=O)CC(C)C)[C@@H](OC(=O)CC(C)C)[C@@H]1O | inactive [at 15.1 µM] |  | 
2 | CN(C)c1cccc(-c2c3c(=O)n(-c4ccccc4Cl)[nH]c3cc(=O)n2C)c1 |  | 11.5% | 
3 | C/C(=C\CO)CC/C=C(\C)C(=O)O[C@H]1[C@H](OC2OC=C(C(=O)O)C3CCC(C)(O)C23)O[C@H](CO)[C@@H](O)[C@@H]1O (stereo not given in full) |  | -17.3% [at 33.1 µM] | 
4 | C[C@@H]1O[C@@H](O[C@H]2[C@H](O[C@H]3[C@H](O[C@H]4CC[C@@]5(CO)C(CC[C@]6(C)C5CC=C5C7CC(C)(C)C[C@@H](O)[C@]7(C)CC[C@]56C)C4(C)C)O[C@H](C(=O)O)[C@@H](O)[C@@H]3O)OC[C@@H](O)[C@@H]2O)[C@H](O)[C@H](O)[C@H]1O (stereo not given in full) |  | -8.64% [at 15.1 µM] | 
5 | CCNC(=O)[C@@H]1CCCN1C(=O)[C@H](CCCN=C(N)N)NC(=O)[C@H](CC(C)C)NC(=O)[C@@H](C)NC(=O)[C@H](Cc1ccc(O)cc1)NC(=O)[C@H](CO)NC(=O)[C@H](Cc1c[nH]c2ccccc12)NC(=O)[C@H](Cc1cnc[nH]1)NC(=O)[C@@H]1CCC(=O)N1 |  | 16% [at 33.1 µM] | 
6 | CC1(C)C(=O)C(C)(C)c2cc(C(=O)Nc3ccc(C(=O)O)cc3)ccc21 |  | -4.75% | 
7 | CCc1c(CC(N)=O)c2cc(OCCCP(=O)(O)O)ccc2n1Cc1ccccc1 |  | -23.3% | 
8 | CC1(C)CC[C@]2(C(=O)O)CC[C@]3(C)C(=CCC4[C@@]5(C)CCC(O[C@@H]6OC[C@H](O)[C@H](O)[C@H]6O[C@@H]6O[C@H](CO)[C@@H](O)[C@H](O)[C@H]6O)[C@@](C)(CO)C5CC[C@]43C)[C@@H]2C1 (stereo not given in full) | inactive [at 15.1 µM] |  | 
9 | CC1(C)CC[C@]2(C(=O)O)CC[C@]3(C)C(=CCC4[C@@]5(C)C[C@H](O)[C@H](O[C@@H]6OC[C@H](O)[C@H](O)[C@H]6O)[C@@](C)(CO)C5CC[C@]43C)[C@@H]2C1 (stereo not given in full) |  | -5.48% [at 15.1 µM] | 
10 | COC(=O)C1C(c2ccc(O)cc2)C(C(=O)OC)C1c1ccc(O)cc1 (stereo not given) |  | -19.8% [at 33.1 µM] | 
11 | COc1cc(/C=C/C(=O)OC2CC(C)=C(C(=O)O)/C2=C/CO[C@@H]2O[C@H](CO)[C@@H](O)[C@H](O)[C@H]2O)ccc1O (stereo not given in full) |  | -26% [at 33.1 µM] | 
12 | C[C@@H]1O[C@@H](O[C@H]2[C@H](OC(=O)[C@]34CCC(C)(C)C[C@H]3C3=CCC5[C@@]6(C)C[C@H](O)[C@H](O[C@@H]7O[C@H](CO)[C@@H](O[C@@H]8O[C@H](CO)[C@@H](O)[C@H](O)[C@H]8O)[C@H](O)[C@H]7O)[C@@](C)(CO)C6[C@H](O)C[C@@]5(C)[C@]3(C)C[C@H]4O)OC[C@H](O)[C@@H]2O)[C@H](O)[C@H](O)[C@H]1O[C@@H]1OC[C@@H](O)[C@H](O[C@@H]2OC[C@](O)(CO)[C@H]2O)[C@H]1O (stereo not given in full) |  | -19.4% [at 10.7 µM] | 
13 | CC1CC(=O)C2=C(O1)OC1(C)CCC3C(C)(C)C=CC(=O)C3(C)C1C2 (stereo not given) |  |  | 12.6 µM (active)
14 | CC1=CCC2C(C)(CO)CCCC2(CO)C1CO (stereo not given) |  |  | 15.8 µM (active)
15 | CC(=O)OC[C@]1(O)[C@H]2[C@H](OC(=O)CC(C)C)OC=C(CO[C@@H]3O[C@H](CO)[C@@H](O)[C@H](O)[C@H]3O)[C@H]2C[C@@H]1O |  | -18.6% [at 33.1 µM] | 
16 | CCCOc1ccn2c(C(C)=O)cc(-c3ccccc3S(C)(=O)=O)c2c1 |  | 4.81% | 
17 | CC1CCCC2OC2C(=O)c2c(O)cc(O)cc2CC(=O)O1 (stereo not given) | inactive |  | 
18 | COC(=O)c1ccc(O[C@@H]2O[C@H](CO)[C@@H](O)[C@H](O)[C@H]2O)c(OC)c1 |  | -16.3% [at 33.1 µM] | 
19 | COC(=O)C1=CO[C@@H](O[C@@H]2O[C@H](CO)[C@@H](O)[C@H](O)[C@H]2O)[C@@H]2[C@@](C)(O)[C@@H](O)C[C@]12O |  | 9.13% [at 33.1 µM] | 
20 | C/C=C(\C)C(=O)O[C@H]1[C@@H](O[C@]2(COC(=O)CC(C)C)O[C@H](COC(=O)C(C)C)[C@@H](OC(C)=O)[C@@H]2O)O[C@H](COC(C)=O)[C@@H](O)[C@@H]1O |  | -18.2% [at 15.1 µM] | 

Row | Structure (SMILES) | outcome | activity change, negative = inhibition | Potency
21 | C[C@]1(O)CC[C@@H]2C(C(=O)O)=CO[C@@H](O[C@@H]3O[C@H](COC(=O)c4ccc(O)cc4)[C@@H](O)[C@H](O)[C@H]3O)[C@@H]21 |  | -24% [at 33.1 µM] | 
22 | NCCCC[C@H](NC(=O)[C@@H]1Cc2ccccc2CN1C(=O)CCC(=O)c1ccccc1)C(=O)NCC(c1ccccc1)c1ccccc1 |  | 109% | 
23 | N[C@H]1C[C@H]1c1ccc(-c2cccc(O)c2)cc1 |  |  | inactive
24 | CCOc1cc2ncc(C#N)c(Nc3ccc(OCc4ccccn4)c(Cl)c3)c2cc1NC(=O)/C=C/CN(C)C |  | 18% [at 33.1 µM] | 
25 | Nc1ncnc2c1ncn2[C@H]1CCCO1 | inactive |  | 
26 | COC1CCCC/C(C)=C/C2C=C(C)C(C)C3C(CC(C)C)NC(=O)C23C(=O)C1 (stereo not given) |  | -8.97% [at 33.1 µM] | 
27 | CC1CCC2(C)C(CC(O)C(O)C23CO3)C1(C)CCC1=CC(O)OC1=O (stereo not given) | inactive [at 33.1 µM] |  | 
28 | CC1CCC2(C(=O)OC3OC(CO)C(O)C(O)C3O)CCC3(C(=O)O)C(=CCC4C5(C)CCC(OC6OC(C)C(O)C(O)C6O)C(C)(C)C5CCC43C)C2C1C (stereo not given) |  | -1.51% [at 15.1 µM] | 
29 | Cc1[nH]cnc1C1CCN(c2nc3cccc4c3n2CCC4=O)CC1 | inactive |  | 
30 | O=C(/C=C/c1ccc(O)cc1)OCC1=C[C@@H](O)[C@@H]2C=CO[C@@H](O[C@@H]3O[C@H](CO)[C@@H](O)[C@H](O)[C@H]3O)[C@H]12 |  | -21.2% [at 33.1 µM] | 
31 | CC1CCC2C(C(=O)O)=CC3CC(C)(C)CC132 (stereo not given) |  |  | 25.1 µM (active)
32 | C=C(C)[C@H]1C[C@@H](O)C(=C)CC[C@@H](O)C(=C)[C@@H](O)C1 | inactive |  | 
33 | C=C1[C@@H]2[C@H]3OC(=O)C(=C)[C@@H]3CC[C@@](C)(O)[C@@H]2C[C@@H]1O[C@@H]1O[C@H](CO)[C@@H](O)[C@H](O)[C@H]1O |  | 14.6% [at 33.1 µM] | 
34 | CC1=CC(=O)CC(C)(CO[C@@H]2O[C@H](CO)[C@@H](O)[C@H](O)[C@H]2O)C1(O)/C=C/C(C)=C/C(=O)O (stereo not given in full) |  | 3.99% [at 33.1 µM] | 
35 | C=C1CCC2(OC1)OC1CC3C4CC=C5CC(O)CC(O[C@@H]6OC[C@@H](O)[C@H](O)[C@H]6O)C5(C)C4CCC3(C)C1(O)C2C (stereo not given in full) |  | 23.3% [at 15.1 µM] | 
36 | O=C(O)C[C@H]1CCC(=O)[C@@H]1C/C=C\CCOC1OC(CO)C(O)C(O)C1O (stereo not given in full) |  | -2.13% [at 33.1 µM] | 
37 | CC1CCC2C(C)(C)C(O)CCC2(C)C12Cc1c(O)cc3c(c1O2)CN=C3N (stereo not given) |  | -10.7% [at 33.1 µM] | 
38 | CC(C)C(C#N)O[C@@H]1O[C@H](CO[C@@H]2OC[C@](O)(CO)[C@H]2O)[C@@H](O)[C@H](O)[C@H]1O (stereo not given in full) |  | 8.59% [at 33.1 µM] | 
39 | C/C=C/C=C/C=C/C(=O)O[C@@H]1[C@@H](OC)C2=C(C(=O)N(C(C)C(=O)O)C2)[C@@]2(C)CCCC(C)(C)[C@H]12 (stereo not given in full) |  |  | 11.2 µM (active)
40 | CCn1cc(C2=NOC(C(=O)Nc3c(C)n(C)n(-c4ccccc4)c3=O)C2)c(C)n1 (stereo not given) |  | 28.3% | 
